This note sets out measurements from PubChem BioAssay (NCI).

The panel holds about 79,000 compounds, 15% with a hit somewhere; the sample as a whole holds those more often. A number with no mark means an inactive call. Active and inactive are the calls of the source. No stated cut-off is given here; in the data, active means growth inhibition above about 70%; inactive means the rest.

Test [1] is described as follows: NCI Yeast Anticancer Drug Screen. Data for the rad50 strain (AID 155).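 Further: 0% = growth of vehicle-only cultures of the same strain.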 The conditions noted are these: S. cerevisiae rad50 strain growth inhibition; at 50.0 µM; active compounds read high. The essentials:
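A DNA repair-deficient yeast mutant serves as the test organism; compound-induced growth inhibition is calculated against vehicle-treated cells.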

Test [2] can be described thus: NCI Yeast Anticancer Drug Screen. Data for the mec2-1 strain (AID 157). The conditions noted are these: S. cerevisiae mec2-1 strain, at 50.0 µM, active compounds read high. Summed up:
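Mutant yeast (mec2-1) grown with compound; growth inhibition relative to vehicle control reported.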

Test [3] is described as follows: NCI Yeast Anticancer Drug Screen. Data for the sgs1 mgt1 strain (AID 161).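 Further: 0% = growth of cultures given vehicle only.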 The conditions noted are these: S. cerevisiae sgs1 mgt1 strain, at 50.0 µM, active compounds read high. The essentials:
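This yeast growth screen uses a strain with defined DNA-repair lesions; compound-treated growth is compared with vehicle-treated growth.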

A short description of test [4]: NCI Yeast Anticancer Drug Screen. Data for the cln2 rad14 strain (AID 165).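 Further: 0% = growth equal to vehicle treated cultures.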 The conditions noted are these: S. cerevisiae cln2 rad14 strain, at 50.0 µM, active compounds read high. Summed up:
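Readout is yeast growth inhibition versus vehicle-treated controls, using a strain with cln2 and rad14 alterations exposed to compound.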

A short description of test [5]: NCI Yeast Anticancer Drug Screen. Data for the bub3 strain (AID 167). The conditions noted are these: S. cerevisiae bub3 mutant strain, at 50.0 µM, active compounds read high. Summed up:
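Inhibition values come from growth of compound-treated mutant yeast normalised to vehicle-treated controls.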

The nature of test [6]: NCI Yeast Anticancer Drug Screen. Data for the mlh1 rad18 strain (AID 175). The conditions noted are these: S. cerevisiae mlh1 rad18 strain growth inhibition; at 50.0 µM; active compounds read high. The essentials: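 Genetically defined yeast (DNA repair-deficient) exposed to compounds; growth inhibition determined relative to vehicle.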

Take `CCN(CC)CCNC(=O)Cc1cc(O)c2c(c1O)C(=O)c1ccccc1C2=O`: the growth inhibition was 73% (active) in test [1]; 5% in test [2]; 76.8% (active) in test [3]; 40.9% in test [4]; 6.1% in test [5]; 51.5% in test [6].
Take `CCCCCCCCCCCCCCCCCC(=O)OCC(COC(C)=O)OC(C)=O` (stereo unspecified): the growth inhibition is -3.45% in test [1]; -5.05% in test [2]; -3.8% in test [3]; -46.1% in test [4]; -1.2% in test [5]; 4.8% in test [6].
For the molecule `CCOC(=O)NC(=O)c1cn(C2OC(CO)C(O)C2O)c(=O)[nH]c1=O` (stereo unspecified), the growth inhibition in test [1] was 10.3%; in test [2] it was -18.6%; in test [3], -16.6%; in test [4], -5.9%; in test [5], 28.6%; in test [6], 44.5%.
In the case of `CCC/C=C(/CC)COC(C)=O`, the growth inhibition is 3.15% in test [1]; -19.1% in test [2]; -6.6% in test [3]; -7.25% in test [4]; -5.35% in test [5]; -3.85% in test [6].
In the case of `Cc1nc2n(c1C(N)=O)CCS2`, the growth inhibition in test [1] was 5.15%; in test [2], -5.65%; in test [3] it was -5%; in test [4], -55.8%; in test [5] it was -10.7%; in test [6], -10.7%.
For the molecule `Cc1cnc(SC(C)(C)C)c(C)c1`, the growth inhibition in test [1] was -0.2%; in test [2] it was -20.2%; in test [3] it was -8.55%; in test [4] it was -68.6%; in test [5], 12.9%; in test [6], -10.5%.
Consider `CN(C)CC1CCC(CN(C)C)C(=O)C1=O` (stereo unspecified), for which the growth inhibition was -36% in test [1]; -39.4% in test [2]; -64.5% in test [3]; -14.7% in test [4]; -31.3% in test [5]; -31.3% in test [6].
Turning to `CCCCCCCCNCC(=O)O`, the growth inhibition in test [1] was -20%; in test [2], -21.6%; in test [3], -5.35%; in test [4] it was 3.05%; in test [5] it was -13.1%; in test [6] it was -12.9%.
As to `Nc1cccc2sccc12`, the growth inhibition in test [1] was 4.25%; in test [2] it was 5.15%; in test [3], -3.85%; in test [4] it was -4.1%; in test [5], 11.9%; in test [6], -3.35%.
Turning to `CN(C)c1ccc(C(=O)c2ccc([N+](=O)[O-])cc2)cc1`, the growth inhibition in test [1] was -1.6%; in test [2] it was -10%; in test [3] it was 0.5%; in test [4] it was 6.3%; in test [5] it was -4.95%; in test [6], -8.25%.
Consider `Cc1cc(Cl)cc(C)c1O`, for which the growth inhibition is 39.8% in test [1]; -10.3% in test [2]; 6.15% in test [3]; 0.95% in test [4]; 14.9% in test [5]; 11.8% in test [6].
Turning to `O=[N+]([O-])c1ccc(Cl)c(F)c1Cl`, the growth inhibition in test [1] was -13%; in test [2], -17.1%; in test [3] it was -0.2%; in test [4] it was 5.15%; in test [5] it was -3.9%; in test [6], -12.2%.
On to `COc1ccc2c(CCn3ccccc3=O)cccc2c1`, for which the growth inhibition in test [1] was -13.3%; in test [2] it was -8.5%; in test [3], 7.55%; in test [4] it was -13.9%; in test [5], 44.9%; in test [6] it was -11.2%.
`CCCC(CCc1ccccc1)C(=O)NC(N)=O` (stereo unspecified): the growth inhibition is 4.5% in test [1]; -5.6% in test [2]; 1.45% in test [3]; 2.55% in test [4]; 42.7% in test [5]; 1.4% in test [6].
In the case of `O=C(OCc1ccc([N+](=O)[O-])cc1)N1c2ccccc2[C@@]23O[C@]24CCC[C@H]3C#C/C=C\C#C[C@H]14`, the growth inhibition in test [1] is 22.1%; in test [2], 25.2%; in test [3], 2.45%; in test [4], -13.6%; in test [5] it was 9.85%; in test [6], -32.6%.
In the case of `O=S(=O)(N/N=C/c1ccc(Cl)c(Cl)c1)c1ccccc1`, the growth inhibition in test [1] was 18.9%; in test [2] it was 13.6%; in test [3], 9.8%; in test [4] it was -28.4%; in test [5], 13.1%; in test [6], 32.2%.
Regarding `CC(Cc1ccccc1)c1ccccc1` (stereo unspecified), the growth inhibition in test [1] was 15.9%; in test [2] it was 16.2%; in test [3], 10.7%; in test [4] it was 3.35%; in test [5], -0.05%; in test [6] it was 2.1%.
Regarding `Cc1onc(-c2ccccc2)c1C(=O)N1CCCN2C(=O)c3ccccc3C21` (stereo unspecified), the growth inhibition was -0.3% in test [1]; -11.1% in test [2]; 15.8% in test [3]; 2% in test [4]; 22.3% in test [5]; 15.8% in test [6].
Take `O=NN(CCCl)C(=O)NC1CCC(C(=O)O)CC1` (stereo unspecified): the growth inhibition was 29.6% in test [1]; -2.05% in test [2]; -6.65% in test [3]; -7.8% in test [4]; -0.75% in test [5]; 2.4% in test [6].
On to `CCCCNc1nnc(N)s1`, for which the growth inhibition in test [1] is 4.65%; in test [2], -24.2%; in test [3], -10.3%; in test [4] it was -34.5%; in test [5], -2.2%; in test [6] it was -27.9%.
For `COC(=O)C1OC(Sc2ncnc3nc[nH]c23)C(O)C(O)C1O` (stereo unspecified), the growth inhibition was 3.15% in test [1]; 1.6% in test [2]; -0.85% in test [3]; 17.4% in test [4]; 7.3% in test [5]; 4.9% in test [6].
